The whole screen tested about 220,000 compounds, of which about 530 (0.24%) were called active. Shown is part of a subset that was picked to be rich in actives. Potency and affinity values are given separately. A number with no mark means an inactive call. Rule as the data show it: active = inhibition above about 13%; inconclusive = no clear call, values can overlap the other calls; inactive = below that.
Biological target: Bifunctional protein GlmU (Mycobacterium tuberculosis (strain ATCC 25618 / H37Rv)) (UniProt P9WMN3)
Sequence (P9WMN3 whole entry, looked up): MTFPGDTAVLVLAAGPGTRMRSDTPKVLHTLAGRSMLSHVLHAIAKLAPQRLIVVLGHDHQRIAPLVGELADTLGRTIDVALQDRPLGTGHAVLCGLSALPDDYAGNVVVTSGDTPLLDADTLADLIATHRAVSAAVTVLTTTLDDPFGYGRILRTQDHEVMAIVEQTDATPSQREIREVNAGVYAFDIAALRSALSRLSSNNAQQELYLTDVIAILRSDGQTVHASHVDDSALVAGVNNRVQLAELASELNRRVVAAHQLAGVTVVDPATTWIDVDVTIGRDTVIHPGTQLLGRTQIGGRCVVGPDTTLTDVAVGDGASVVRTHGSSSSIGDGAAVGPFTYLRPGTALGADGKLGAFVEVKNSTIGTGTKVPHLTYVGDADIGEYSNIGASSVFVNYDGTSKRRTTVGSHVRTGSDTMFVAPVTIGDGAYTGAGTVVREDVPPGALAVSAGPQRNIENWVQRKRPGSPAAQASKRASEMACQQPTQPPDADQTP
Test: inhibition of mycobacterial GlmU enzyme – biochemical, glucosamine-1-phosphate acetyltransferase (AID 1376);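 also: 0% = complete reaction with vehicle and 100% = reaction without substrate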
Details: M. tuberculosis GlmU acetyltransferase enzyme assay; hits give high values;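 tested at 30 µM in the primary screen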

SMILES | inhibition
Cc1ccc(N2C(=O)NC(=O)/C(=C/c3ccc(-c4ccc(C(=O)O)c(Cl)c4)o3)C2=O)cc1 | 6.82%
O=C(NCCc1ccccn1)c1cccc(S(=O)(=O)N2CCc3ccccc32)c1 | 2.85%
CCc1sc(-c2ccccc2)nc1C(=O)OC | -3.08%
COc1cccc(N2CCN(C(=O)NC3CCCCC3)CC2)c1 | -5.07%
CCn1c2ccccc2c2nc3cc(C(=O)O)ccc3nc21 | 1.61%
Nc1c(C(=O)Nc2ccccc2)sc2nc3c(c(-c4ccco4)c12)CCC3 | -1.21%
O=C(O)CCCN1C(=O)/C(=C\c2ccco2)SC1=S | 23.1%
CCOC(=O)C1=C(NC#N)OC(C)=C(C)C1c1ccc(O)cc1 (configuration not stated) | -6.11%
O=S(=O)(c1ccc(-c2nc3ccccc3s2)cc1)N1CCCC1 | 2.5%
COCCNC(=O)COC(=O)c1[nH]c(C)c(C(C)=O)c1C | -0.47%
S=c1[nH]nc(-c2cccnc2)n1/N=C/C=C/c1ccco1 | 7.53%
CCCCN(C)CCC(=O)Nc1ccc(F)c(F)c1 | 0.07%
CCOc1ccc(/C=C2\SC(=S)NC2=O)cc1OC | 0.99%
Cc1ccc(NC(=O)CCC(=O)OC(C(=O)c2ccc(C)c(C)c2)c2ccccc2)c(C)c1 (configuration not stated) | 1.52%
CC(=O)Nc1cccc(OCc2ccc(S(=O)(=O)Cc3ccccc3)cc2)c1 | -12.3%
C/C(=N\OCc1ccc(C#N)cc1)c1cc2ccccc2o1 | 14% (active)
CC1CC(=S)Nc2ccccc2N1C(=O)Nc1ccccc1 (configuration not stated) | 1.98%
CCOC(=O)c1cnc2c(-c3ccc(Cl)cc3)c(C)nn2c1N | -0.25%
COc1cc(C=C2C(=O)c3ccccc3C2=O)ccc1O | 10.6%
CC(C)C1NC(=S)N(C2CCCCC2)C1=O (configuration not stated) | 1.15%
Cc1ccc(N=c2ssnc2Cl)cc1 | 17.6%
O=C(O)C(Cc1ccccc1)N1C(=O)/C(=C/c2ccccc2)SC1=S (configuration not stated) | 7.96%
O=c1sc(Nc2ccccc2)nc2ccccc12 | 4.04%
CC(C)N1CCC(N2CCN(Cc3ccc4nsnc4c3)CC2CCO)CC1 (configuration not stated) | -6.91%
CCC(OC(=O)CC1Sc2ccccc2NC1=O)C(=O)NCC1CCCO1 (configuration not stated) | -4.76%

SMILES | inhibition
C=CCc1cc(/C=C/c2nc(O)c([N+](=O)[O-])c(=O)[nH]2)cc(OC)c1O | 14.5% (active)
Cc1oc(/N=C/c2c(O)ccc3ccccc23)c(C#N)c1C | -4.74%
COc1ccc(-c2noc(CSc3nc(-c4ccccc4)cc(=O)[nH]3)n2)cc1OC | 2.31%
O=C(COC(=O)C12CC3CC(CC(C3)C1)C2)NCCc1ccccc1 | 5.26%
COc1ccc(C(=O)Nc2nc3ccccc3s2)cc1OC | 1.41%
COC(=O)c1ccc(N=NNc2ccccc2)cc1 | 4.94%
C/C(=N\OCc1ccccc1C#N)c1cc2ccccc2o1 | -1.63%
CN(C)C(=O)CSc1ncnc2scc(-c3ccccc3)c12 | 2.78%
CC(=O)Nc1ccc(NC(=O)COC(=O)[C@@H](NC(=O)c2ccc(F)cc2)C(C)C)cc1 | -1.53%
CN(C(=O)CCc1nnc(Cc2ccc(-c3ccccc3)cc2)o1)C1CCOCC1 | 2.22%
CNS(=O)(=O)c1cccc(C(=O)OCC(=O)Nc2ccc(N3CCCCC3)cc2)c1 | -3.94%
O=C1/C(=C/c2cccs2)SC(=S)N1NS(=O)(=O)c1ccccc1 | 11.6%
CC(/C=C1\SC(=S)N(C(C(=O)O)C(C)C)C1=O)=C\c1ccccc1 (configuration not stated) | 3.64%
CCCCNC(=O)CNC(=S)N(CCCN1CCOCC1)Cc1cccs1 | 3.25%
Cc1ccc(S(=O)(=O)C(C#N)c2nc3ccccc3nc2OCCO)cc1 (configuration not stated) | 2.66%
COc1cccc(/C=N/n2c(-c3ccco3)nc3ccccc3c2=O)c1OC | -2.22%
CN1CCN(CCOc2ccc(Cl)c(Cl)c2)CC1 | -3.6%
O=C(O)c1ccc(N/N=C/C2=Cc3ccccc3OC2)cc1 | 14.4% (active)
CC1(C)C(=O)OC(c2ccccc2)C2(CCCC2)C1=O (configuration not stated) | -6.73%
CC1(C)Cc2cccc(OCC(=O)N3CCN(S(=O)(=O)c4ccc(F)cc4)CC3)c2O1 | -1.15%
Cc1ccc(C)c(N2C(=N)S/C(=C\c3ccc(-c4ccccc4C(=O)O)o3)C2=O)c1 | 13.1% (active)
Cn1c(SCC(=O)N2CCOCC2)nnc1-c1ccc2ncccc2c1 | 13.7% (active)
CN1CCN(C(=S)NC(=O)c2ccc(Br)cc2)CC1 | -2.25%
Cc1cc(/C=N/Nc2ccc([N+](=O)[O-])cn2)c(C)n1-c1ccc(C(=O)O)cc1 | 18.4% (active)
CCn1c2ccccc2c2cc(NC(=O)CSc3nnc(-c4ccc(OC)c(OC)c4)n3N)ccc21 | 3.95%

SMILES | inhibition
Cc1ccccc1CSc1nnc(-c2cnccn2)n1C | 4.71%
Cc1c(C(=O)O)cccc1-n1c(C)cc(/C=N/Nc2ccc([N+](=O)[O-])cn2)c1C | 3.53%
Cc1ccc(C)n1-c1cccc(NC(=O)c2ccccc2)c1 | -0.99%
CC(C)S(=O)(=O)c1nsc2nc(=O)c(/C=C3\C=Nc4ccccc43)c(N)n12 | 14.9% (active)
Cc1ccc(C[n+]2cccc(-c3ccccc3)c2)c(C)c1 | -2.52%
O=c1c2c([nH]c3ccccc13)CCCCC2 | 5.9%
COc1cccc(C2C3=C(Nc4[nH]n(-c5ccccc5)c(=O)c42)c2ccccc2C3=O)c1 (configuration not stated) | -1.89%
O=C(O)CCCCC1SCC2NC(=O)NC21 (configuration not stated) | -2%
O=C(O)c1cc(-c2ccccc2)nc2nc(N3CCCCC3)sc12 | -4.63%
O=C(Nc1ccc(Cl)cc1)N1CCN(c2ccccc2)CC1 | -0.29%
CC(=O)n1cc(/C=N/NC(N)=S)c2ccccc21 | -6.26%
Cc1oc2c(O)c(O)ccc2c(=O)c1-c1cnn(-c2ccccc2)c1 | 15% (active)
CC1(C(=O)OCC(=O)Nc2ccc3ccccc3c2)CC1(Cl)Cl (configuration not stated) | 0.98%
O=C(NCCCN1CCOCC1)c1sc2cc(Cl)ccc2c1Cl | 4.82%
CN(C)/C=C(\C#N)C(=O)Nc1ccc(O)cc1F | -2.68%
Cc1ccc(NC(=O)CN2C(=O)N/C(=C/c3cc(C)n(-c4ccc(C(=O)O)cc4)c3C)C2=O)cc1 | 8.1%
NCCN1CCN(CCN)CC1 | -1.39%
N#Cc1c(Nc2ccccc2)s[nH]c1=O | 14.2% (active)
CCOc1nc2c(c(=O)n(C)c(=O)n2C)n1Cc1ccccc1Cl | 1.39%
O=S(=O)(O)c1cccc(N=Nc2c(O)ccc3ccccc23)c1 | 3.89%
Cc1cccc(NC(=O)CN2C(=O)S/C(=C\c3ccc(-c4cccc(C(=O)O)c4C)o3)C2=O)c1 | 5.54%
Nc1ccc(C(=O)O)cc1[N+](=O)[O-] | -10.2%
O=C(Nc1ccccc1)c1nnsc1S(=O)(=O)c1ccc(Cl)cc1 | 6.59%
CCc1c(C)sc(NC(=O)c2ccco2)c1C(=O)N1CCOCC1 | 13.4% (active)
Cc1[nH]c2ccccc2c1C(=O)CSc1nc2ccccc2[nH]1 | 2.48%

SMILES | inhibition
O=C(O)c1cccc(N2C(=O)/C(=C/c3ccc(SCc4ccc(Cl)cc4)o3)SC2=S)c1 | 33.7% (active)
Cc1ccc([N+](=O)[O-])cc1N(CC(=O)NCC1CCCO1)S(C)(=O)=O (configuration not stated) | 1.08%
CCCCOC(=O)Nc1ccc(S(=O)(=O)Nc2nccs2)cc1 | -2.11%
CCOc1ccc(N=Nc2c(=O)[nH]n3c(=O)cc(C)[nH]c23)cc1 | 17.1% (active)
Cc1cc(/C=C2\C(=O)NC(=O)N(Cc3ccccc3Cl)C2=O)c(C)n1-c1ccc(C(=O)O)cc1 | -0.15%
Cc1cc(C)c2c(=O)n(CC(=O)Nc3ccc(Cl)cc3)sc2n1 | 13% (active)
COc1ccc(-c2nnc3ccc(SCC(=O)NCc4ccco4)nn23)cc1 | -0.33%
CC(CCc1ccccc1)NC(=O)c1ccccc1 (configuration not stated) | -2.82%
O=C1C(Cl)=C(Nc2ccc(F)cc2)C(=O)N1CCc1ccccc1 | -4.15%
Cc1cc(C(=O)O)ccc1-c1ccc(/C=C2\NC(=O)N(Cc3ccc(F)cc3)C2=O)o1 | 13.9% (active)
COc1ccc(N/C=C2/Sc3ccccc3NC2=O)cc1 | 0.09%
Cc1cc(C)n(-c2cc(N3CCN(S(=O)(=O)c4ccc(Cl)cc4)CC3)ccc2[N+](=O)[O-])n1 | 5.84%
COc1cc(/C=C2/C(=N)N3C=CSC3=NC2=O)ccc1OCCCOc1ccccc1C | -3.86%
COc1cccc2c1NC(C(=O)O)C1CC=CC21 (configuration not stated) | 60.8% (active)
CCOC(=O)c1nc2ccccc2nc1C | 3.05%
Cc1cccc(Sc2c([N+](=O)[O-])ncn2C)c1 | 4.72%
OCCN1CCN(c2ncnc3sc(-c4ccccc4)cc23)CC1 | 0.73%
CC(C)CCN1CCN(CC(c2ccccc2)c2ccccc2)CC1CCO (configuration not stated) | 14% (active)
COC(=O)c1[nH]nc(C(=O)OC(C)(C)C)c1-c1ccccc1 | 13.6% (active)
COc1ccc2nc(NS(=O)(=O)c3ccc(NC(C)=O)cc3)sc2c1 | 4.76%
CC(C)N1CCc2c(sc(NC(=O)c3cc(-c4cccs4)nc4ccccc34)c2C(N)=O)C1 | -3.1%
CCOc1ccc(NC(=O)CSc2n[nH]c(N)n2)c([N+](=O)[O-])c1 | 0.6%

From PubChem BioAssay AID1376 (SRMLSC, 2008)
